# Source: the supplement of paper PMC10981050
# “And” between values parts separate entries of the source, which are not always exact repeats. Equal entries are not always repeated. Structures can show the parent of a compound that is named as a salt.
# How the values were obtained:
# Test in all cases: cell viability relative to vehicle control; higher = less cytotoxic
# Settings in all cases: 10 µM
# K562 = test system: K562
# Outline: (§1)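 Screening covered the Selleck bioactive, kinase and epigenetic probe libraries, less identity-inconsistent compounds, on CRISPR-edited mutant clones and isogenic wild-type clones of four leukaemia lines. Cells, at 2000 per well in 50 µL medium, received a single 10 µM acoustically dispensed dose. After 48 h the supernatant was removed and CellTiter-Glo luminescence was read. Viability was analysed in Genedata Screener as percent of the on-plate vehicle control.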
# MARIMO = test system: MARIMO
# Outline: as §1
# MOLM14 = test system: MOLM14
# Outline: as §1
# OCI-AML2 = test system: OCI-AML2
# Outline: as §1
SMILES,cell viability (K562; SRSF2 genotype: SRSF2 P95H/wt),cell viability (K562; SRSF2 genotype: SRSF2 wt/wt),cell viability (MARIMO; SRSF2 genotype: SRSF2 P95H/wt),cell viability (MARIMO; SRSF2 genotype: SRSF2 wt/wt),cell viability (MOLM14; SRSF2 genotype: SRSF2 P95H/wt),cell viability (MOLM14; SRSF2 genotype: SRSF2 wt/wt),cell viability (OCI-AML2; SRSF2 genotype: P95H/wt),cell viability (OCI-AML2; SRSF2 genotype: wt/wt)
Nc1c(Br)cc(Br)cc1CN[C@H]1CC[C@H](O)CC1 [Ambroxol HCl],103% and 109%,105%,106%,102%,101%,107%,104%,101%
O=C(NC[C@H]1CN(c2ccc(N3CCOCC3=O)cc2)C(=O)O1)c1ccc(Cl)s1 [Rivaroxaban (Xarelto)],87.3% and 85.4%,92.3%,92.5%,91.3%,96.8%,97.1%,90.8%,85.8%
C[C@@H](c1ncncc1F)[C@](O)(Cn1cncn1)c1ccc(F)cc1F [Voriconazole],102% and 99.5%,99%,107%,106%,99.5%,101%,104%,108%
Fc1ccc([C@@H]2CCNC[C@H]2COc2ccc3c(c2)OCO3)cc1 [Paroxetine HCl],63.6% and 68.3%,67.6%,44%,44.1%,47.7%,56.5%,43%,52.4%
CC(=O)Oc1ccccc1C(=O)O.CC(=O)Oc1ccccc1C(=O)O.NC(N)=O [Carbasalate Calcium],105% and 106%,102%,104%,105%,104%,103%,102%,97.8%
CC(C)c1cc2c(N3CCN(C4=NCC(C)(C)S4)CC3)ncnc2s1 [MI-3 (Menin-MLL Inhibitor)],75.8% and 67.2%,67.3%,75.4%,55%,72.2%,72.3%,40.6%,45.1%
CC(NC(=O)Cc1cc(F)cc(F)c1)C(=O)NC1C(=O)N(C)c2ccccc2-c2ccccc21 (stereo not drawn),101% and 102%,108%,99.7%,94.5%,105%,104%,105%,107%
CC1OC(OC2C(OC3CC4(C)C(CC(O)C5C(C6(C)CCC(C(C)(C)O)O6)CCC54C)C4(C)CCC(O)C(C)(C)C34)OC(CO)C(O)C2O)C(O)C(O)C1O (stereo not drawn) [Pseudoginsenoside F11],107% and 104%,111%,107%,103%,113%,108%,103%,98.4%
Nc1nc2[nH]cnc2c(=S)[nH]1 [Thioguanine],25.9% and 28.5%,26.8%,46.3%,37.5%,35.2%,23%,13.5%,20.5%
CC(S)C(=O)NCC(=O)O (stereo not drawn) [Tiopronin (Thiola)],111% and 110%,104%,105%,105%,100%,105%,100%,112%
CN(CC(=O)N(Cc1ccc(C2CCCCC2)cc1)c1ccc(C(=O)NO)cc1)S(=O)(=O)c1c(F)c(F)c(F)c(F)c1F,0.47% and 0.41%,0.42%,0.5%,0.67%,0.26%,0.33%,0.18%,0.24%
CO[C@]1(CC[C@@H](C)CO[C@@H]2O[C@H](CO)[C@@H](O)[C@H](O)[C@H]2O)O[C@H]2C[C@H]3[C@@H]4CC=C5C[C@@H](O[C@@H]6O[C@H](CO)[C@@H](O[C@@H]7O[C@@H](C)[C@H](O)[C@@H](O)[C@H]7O)[C@H](O)[C@H]6O[C@@H]6O[C@@H](C)[C@H](O)[C@@H](O)[C@H]6O)CC[C@]5(C)[C@H]4CC[C@]3(C)[C@H]2[C@@H]1C [Methylprotodioscin],0.68% and 0.5%,1.3%,0.54%,0.79%,0.52%,0.56%,0.5%,0.54%
CCCCc1oc2ccccc2c1C(=O)c1cc(I)c(OCCN(CC)CC)c(I)c1 [Amiodarone HCl],70.3% and 74.5%,69.9%,52.3%,58.6%,54.8%,62.7%,42.8%,48.5%
CC(C)c1cnn2c(NCc3ccccc3-n3cccn3)nc(OC3CCCNC3)nc12 (stereo not drawn),5.8% and 12.8%,9.75%,0.54%,0.75%,0.56%,0.56%,0.46%,1.89%
Cc1cc(-c2ccc(/N=N/c3ccc4c(S(=O)(=O)O)cc(S(=O)(=O)O)c(N)c4c3O)c(C)c2)ccc1/N=N/c1ccc2c(S(=O)(=O)O)cc(S(=O)(=O)O)c(N)c2c1O [Evans Blue],66.2% and 64.2%,62.8%,63.8%,72.2%,67.4%,64.7%,66.2%,67.6%
OCc1cc(C(O)CNCCCCCCOCCCCc2ccccc2)ccc1O (stereo not drawn) [Salmeterol],77.8% and 87.8%,88.4%,67.7%,68.6%,62.8%,74.9%,55.2%,60.2%
CCCCN1CCCC[C@H]1C(=O)Nc1c(C)cccc1C [Levobupivacaine HCl],82.7% and 79.1%,80.2%,82.3%,85.1%,83.5%,88.7%,82.3%,90.8%
C[C@@H](O[C@H]1OCCN(Cc2nn(P(=O)(O)O)c(=O)[nH]2)[C@H]1c1ccc(F)cc1)c1cc(C(F)(F)F)cc(C(F)(F)F)c1 [Fosaprepitant dimeglumine salt],52.4% and 55.7%,57%,53.1%,52.6%,60.9%,65%,52.4%,58%
CCOc1nc2cccc(C(=O)OC(C)OC(=O)OC3CCCCC3)c2n1Cc1ccc(-c2ccccc2-c2nn[nH]n2)cc1 (stereo not drawn) [Candesartan cilexetil (Atacand)],95.6% and 97.9%,75.5%,98.8%,106%,62.2%,87.1%,90%,72.1%
O=C(NNc1nc2cc(F)ccc2n2cccc12)c1cnccn1,24.8% and 29.5%,12.5%,12.6%,15.3%,4.38%,1.25%,12.4%,10.5%
Nc1nc(=O)[nH]c2c1ncn2[C@@H]1O[C@H](CO)[C@@H](O)[C@H]1O [Isoguanosine],101% and 98.5%,98.7%,94.7%,97.7%,93.3%,96.8%,106%,91.8%
